The panel holds about 83,000 compounds, 20% with a hit somewhere; the sample as a whole holds those more often.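 Compound tested at a single concentration for 48 hours in 96-well plates; a percent growth value below 10 was scored as active.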 Values without a mark were called inactive. Active and inactive are the calls of the source.

Some test systems named below: SK-MEL-2 melanoma; EKVX NSCLC; SN12C renal; UO-31 renal; TK-10 renal; ACHN renal; CAKI-1 renal; A498 renal; CCRF-CEM leukemia; MOLT-4 leukemia; SR leukemia; RPMI-8226 leukemia; OVCAR-8 ovarian; OVCAR-5 ovarian; OVCAR-4 ovarian; SK-OV-3 ovarian; IGROV1 ovarian; OVCAR-3 ovarian; HS 578T breast; NCI/ADR-RES ovarian.
Common to all, as to assay: NCI-60 one-dose screen, 48 h (100 = growth as untreated, 0 = no growth, -100 = all killed)
Holding throughout (conditions): 10 µM unless noted

Regarding `Cn1c2c(c3ccc(Cl)c(Cl)c31)C(C#N)C(C)(C)NC2=O` (stereo not given), the growth is 45.2% in the assay on SK-MEL-2 melanoma; 84.9% in the assay with EKVX NSCLC; 93.6% in the assay on SN12C renal; 110% in the assay with UO-31 renal; 82.3% in the assay on TK-10 renal; 80.1% with ACHN renal. Moreover, the growth in the assay with CAKI-1 renal was 63.4%; with A498 renal, -14.9% (active); in the assay with CCRF-CEM leukemia it was 87.9%; in the assay on MOLT-4 leukemia it was 59.4%; in the assay with SR leukemia, 66%; with RPMI-8226 leukemia, 72.1%. Further, the growth with OVCAR-8 ovarian is 95.1%; in the assay on OVCAR-5 ovarian, 77.7%; in the assay on OVCAR-4 ovarian, 89.6%; in the assay with SK-OV-3 ovarian, 105%; with IGROV1 ovarian it was -5.28% (active); in the assay on OVCAR-3 ovarian, 71.3%. Besides, the growth with HS 578T breast was 34.1%; in the assay with NCI/ADR-RES ovarian, 81.6%.
Take `Cc1ccc(S(=O)(=O)Oc2ccc3sc4cccc(NCCN(C)C)c4c(=O)c3c2)cc1`: the growth in the assay with SK-MEL-2 melanoma is -71.2% (active); in the assay with EKVX NSCLC, -84% (active); in the assay with SN12C renal, -77.2% (active); with UO-31 renal it was -95.5% (active); in the assay on TK-10 renal, -83.2% (active); in the assay with ACHN renal, -95.9% (active). Moreover, the growth with CAKI-1 renal is -97.8% (active); with A498 renal, -96% (active); in the assay with CCRF-CEM leukemia it was -45.8% (active); with MOLT-4 leukemia, -32.7% (active); in the assay with SR leukemia it was -19.4% (active); with RPMI-8226 leukemia, -48.2% (active). Besides, the growth in the assay with OVCAR-8 ovarian was -67.3% (active); in the assay on OVCAR-5 ovarian, -92.4% (active); in the assay on OVCAR-4 ovarian it was -69.8% (active); in the assay on SK-OV-3 ovarian, -93.2% (active); in the assay on IGROV1 ovarian it was -79.6% (active); in the assay on OVCAR-3 ovarian, -95.4% (active). Besides, the figures for the growth in the assay on HS 578T breast and in the assay on NCI/ADR-RES ovarian were -58.3% (active) and -90.7% (active), respectively.
In the case of `Clc1ccc(-c2cc(-c3ccccc3)nc(NCCNc3ccnc4cc(Cl)ccc34)n2)cc1`, the growth in the assay with SK-MEL-2 melanoma was 78.8%; in the assay with EKVX NSCLC, 88.4%; in the assay with SN12C renal, -48% (active); in the assay on UO-31 renal, 36.4%; with TK-10 renal it was 106%; in the assay with ACHN renal it was 10.1%. For the same molecule, the growth is 5.52% (active) in the assay on CAKI-1 renal; 53.3% in the assay on A498 renal; -2.14% (active) in the assay on CCRF-CEM leukemia; -1.52% (active) with MOLT-4 leukemia; 29.2% in the assay with SR leukemia; -25.3% (active) with RPMI-8226 leukemia. Moreover, the growth with OVCAR-8 ovarian was -55.9% (active); with OVCAR-5 ovarian, 48.9%; in the assay on OVCAR-4 ovarian it was -69.4% (active); with SK-OV-3 ovarian, 100%; in the assay on IGROV1 ovarian, -61.3% (active); in the assay on OVCAR-3 ovarian, -90.6% (active). The growth was -17.5% (active) in the assay with HS 578T breast and -63.4% (active) in the assay on NCI/ADR-RES ovarian.
In the case of `O=C(CCl)NNc1nccc(Nc2ccc(S(=O)(=O)Nc3ccncc3)cc2)n1`, the growth is 38% in the assay with SK-MEL-2 melanoma; 62.2% in the assay on EKVX NSCLC; 23.8% with SN12C renal; 63.3% in the assay with UO-31 renal; 74.6% in the assay on TK-10 renal; 37.7% in the assay on ACHN renal. In addition, the growth is 30.4% with CAKI-1 renal; 80.8% in the assay with A498 renal; 23.8% in the assay with CCRF-CEM leukemia; 44% in the assay on MOLT-4 leukemia; 37.1% in the assay on SR leukemia; 31.3% with RPMI-8226 leukemia. In addition, the growth in the assay on OVCAR-8 ovarian was 60.4%; in the assay with OVCAR-5 ovarian, 67.7%; with OVCAR-4 ovarian, 36.8%; with SK-OV-3 ovarian, 90.5%; with IGROV1 ovarian, 18.8%; with OVCAR-3 ovarian it was 24.2%. The results for the growth with HS 578T breast and with NCI/ADR-RES ovarian were 49.2% and 51%, respectively.
As to `N#C/C(=C\c1ccc(-c2cccc(C(F)(F)F)c2)o1)c1ccccc1`, the growth is 98.9% with SK-MEL-2 melanoma; 67% with EKVX NSCLC; 90.2% in the assay with SN12C renal; 68.7% in the assay on UO-31 renal; 150% with TK-10 renal; 85.2% in the assay on ACHN renal. Moreover, the growth in the assay with CAKI-1 renal was 69%; with A498 renal, 102%; with CCRF-CEM leukemia, 97%; in the assay on MOLT-4 leukemia, 89.7%; in the assay with SR leukemia, 86.3%; in the assay on RPMI-8226 leukemia, 90.9%. The growth was 101% in the assay with OVCAR-8 ovarian; 96.9% in the assay with OVCAR-5 ovarian; 79% in the assay with OVCAR-4 ovarian; 84.7% in the assay with SK-OV-3 ovarian; 59.9% in the assay with IGROV1 ovarian; 95.6% in the assay on OVCAR-3 ovarian. Besides, the growth in the assay on HS 578T breast is 86.7%; with NCI/ADR-RES ovarian it was 101%.
As to `CCCCNc1cc(-c2cn[nH]c2-c2cc(C)cc(OC)c2)nc(-c2cccnc2)n1`, the growth in the assay with SK-MEL-2 melanoma is 115%; with EKVX NSCLC, 88.3%; with SN12C renal, 95.3%; with UO-31 renal, 62.3%; with TK-10 renal, 97.2%; with ACHN renal, 96.7%. For the same molecule, the growth with CAKI-1 renal was 66.2%; in the assay with A498 renal, 64.4%; with CCRF-CEM leukemia, 84.7%; in the assay with MOLT-4 leukemia it was 82.6%; in the assay on SR leukemia, 60.1%; with RPMI-8226 leukemia, 83.1%. Also, the growth in the assay with OVCAR-8 ovarian was 80.2%; with OVCAR-5 ovarian, 85.3%; in the assay on OVCAR-4 ovarian, 73.8%; in the assay on SK-OV-3 ovarian it was 97.1%; in the assay with IGROV1 ovarian it was 115%; with OVCAR-3 ovarian, 98.8%. In addition, the growth in the assay with HS 578T breast is 97.6%; in the assay on NCI/ADR-RES ovarian, 89.8%.
With `CCN1C(=O)N(CC)C2C1NN=c1s/c(=C\c3ccc(C(F)(F)F)cc3)c(=O)n12` (stereo not given), the growth with SK-MEL-2 melanoma was 56.1%; in the assay with EKVX NSCLC, 48.5%; in the assay with SN12C renal, 24.2%; with UO-31 renal, 34.3%; in the assay on TK-10 renal it was 59.7%; with ACHN renal it was 27.6%. Besides, the growth in the assay on CAKI-1 renal was 25.9%; with A498 renal, 8.73% (active); in the assay on CCRF-CEM leukemia, 5.13% (active); with MOLT-4 leukemia, 10.9%; with SR leukemia, 12.2%; in the assay on RPMI-8226 leukemia, 9.95% (active). For the same molecule, the growth in the assay with OVCAR-8 ovarian is -2.79% (active); in the assay on OVCAR-5 ovarian, 26.7%; with OVCAR-4 ovarian, 46%; with SK-OV-3 ovarian, 36.5%; in the assay on IGROV1 ovarian, 18.7%; in the assay with OVCAR-3 ovarian, 3.24% (active). In addition, the growth with HS 578T breast was 18.4%; in the assay on NCI/ADR-RES ovarian, 2.84% (active).
Consider `Cc1cccc(N2CCC(=O)NC2=S)c1`, for which the growth was 122% in the assay on SK-MEL-2 melanoma; 107% in the assay with EKVX NSCLC; 98.2% in the assay with SN12C renal; 88.2% in the assay on UO-31 renal; 104% in the assay with TK-10 renal; 107% in the assay on ACHN renal. Moreover, the growth is 101% in the assay with CAKI-1 renal; 107% with A498 renal; 154% with CCRF-CEM leukemia; 104% in the assay on MOLT-4 leukemia; 121% in the assay with SR leukemia; 117% in the assay on RPMI-8226 leukemia. Moreover, the growth in the assay with OVCAR-8 ovarian is 99.9%; with OVCAR-5 ovarian, 105%; in the assay with OVCAR-4 ovarian it was 107%; in the assay with SK-OV-3 ovarian it was 107%; in the assay with IGROV1 ovarian, 103%; in the assay with OVCAR-3 ovarian it was 110%. The growth with HS 578T breast was 107%; in the assay on NCI/ADR-RES ovarian it was 105%.

These data come from PubChem BioAssay (NCI).
